Results on eight compounds are retold here after PubChem BioAssay (Tox21).

Records with an inconclusive call do not appear. The source made the active and inactive calls. Unless noted, calls come from the whole dose curve; as a rule, active = well fitted curve in the direction sought with a large enough effect in the repeat runs; inconclusive = weak or mixed curves; inactive = no such curve, though single readings can be large; an effect the other way counts as inactive or inconclusive.

The nature of assay [1]: qHTS assay to identify small molecule antagonists of the thyroid receptor (TR) signaling pathway - cell viability counter screen (AID 743064). Note: nearly all actives have a fitted effect of over 50% in size. An outline of the steps: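 CellTiter-Fluor readout, 30 min at 37 °C/5% CO2, following 23.5 h incubation of GH3.TRE-Luc cells with test compound and 1 nM T3 (final).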
(In qHTS, concentration-response curves come from the screen itself.)

A short description of assay [2]: qHTS assay to identify small molecule antagonists of the thyroid receptor (TR) signaling pathway (AID 743065). Note: series mostly up to about 70 µM; nearly all actives have a fitted effect of over 55% in size. In short, it runs like this: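 GH3.TRE-Luc rat pituitary cells carrying two TR response elements driving luciferase were plated for 4 h, given compound plus 1 nM T3 (final), and incubated 23.5 h at 37 C. ONE-Glo luminescence measured reporter inhibition; CellTiter-Fluor fluorescence tracked cytotoxicity.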

The test system of assay [3] is thyroid hormone receptor (rat, GH3 cells). Briefly: qHTS assay to identify small molecule agonists of the thyroid receptor (TR) signaling pathway (AID 743066; calls by dose curve).
Assay [4] deals with Estrogen receptor (Homo sapiens) (UniProt P03372). Briefly: qHTS assay to identify small molecule antagonists of the estrogen receptor alpha (ER-alpha) signaling pathway (AID 743069; active = well fitted curve in the direction sought with a large enough effect in the signal ratio in the repeat runs, not every such curve was filed as active; the % refers to the signal ratio). An outline of the steps: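 Estradiol-stimulated ER-alpha-UAS-bla HEK293 cells, 18 hr compound exposure at 37C. LiveBLAzer B/G substrate, 2 hr RT, fluorescence read.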
Assay [5] in a line: qHTS assay to identify small molecule antagonists of the estrogen receptor alpha (ER-alpha) signaling pathway - cell viability counter screen (AID 743074; calls by dose curve;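 note: HEK293 cells carrying ER-alpha-UAS-bla reporter stimulated with 17beta-estradiol; nearly all actives have a fitted effect of over 45% in size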).
For assay [6], the target named is Estrogen receptor (Homo sapiens) (UniProt P03372). Description: qHTS assay to identify small molecule agonists of the estrogen receptor alpha (ER-alpha) signaling pathway (AID 743075; calls by dose curve;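 note: HEK293 GripTite cells with ER-alpha and UAS-driven beta-lactamase reporter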).
For assay [7] the target is unchanged. Briefly: qHTS assay to identify small molecule agonists of the estrogen receptor alpha (ER-alpha) signaling pathway using the BG1 cell line (AID 743079). Note: nearly all actives have a fitted effect of over 20% in size. Note: potency is the fitted concentration of half-maximal effect.
A short description of assay [8]: qHTS assay to identify small molecule antagonists of the estrogen receptor alpha (ER-alpha) signaling pathway using the BG1 cell line (AID 743080; calls by dose curve;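 note: BG1 cells stimulated with 17beta-estradiol alongside compound; series mostly up to about 70 µM; nearly all actives have a fitted effect of over 25% in size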). An outline of the steps:
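Seeding, 24 h rest, compound transfer from DMSO, 17beta-estradiol addition, 21.5 h incubation, CellTiter-Fluor (30 min, 37 C), then ONE-Glo (30 min, room temperature): this sequence was run on BG1-Luc-4E2 reporter cells.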

Assay [9] is described as follows: qHTS assay to identify small molecule antagonists of the estrogen receptor alpha (ER-alpha) signaling pathway using the BG1 cell line - cell viability counter screen (AID 743081).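 Note: compound given together with 17beta-estradiol as the ER stimulus; series mostly up to about 70 µM; nearly all actives have a fitted effect of over 45% in size.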
For assay [10], the target named is Aromatase (Homo sapiens) (UniProt P11511). Briefly: qHTS assay to identify aromatase inhibitors (AID 743083). Note: series mostly up to about 70 µM; nearly all actives have a fitted effect of over 55% in size.
Assay [11] in a line: qHTS assay to identify aromatase inhibitors - cell viability counter screen (AID 743084).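 Note: cells stimulated with testosterone during compound exposure; nearly all actives have a fitted effect of over 55% in size.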
In assay [12] the target is Aryl hydrocarbon receptor (Homo sapiens) (UniProt P35869). Description: qHTS assay to identify small molecule that activate the aryl hydrocarbon receptor (AhR) signaling pathway (AID 743085).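 Note: HG2L7.5c1 human HepG2 liver cells with stably integrated DRE-driven firefly reporter; series mostly up to about 70 µM; nearly all actives have a fitted effect of over 15% in size.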 An outline of the steps: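 Stably transfected human liver carcinoma cells (HG2L7.5c1; 20 DRE-firefly luciferase) were incubated 5 h, dosed, and kept 24 h at 37C. Agonism was scored from increased luciferase luminescence.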

Assay [13] can be described thus: qHTS assay to identify small molecule that activate the aryl hydrocarbon receptor (AhR) signaling pathway - cell viability counter screen (AID 743086).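 Note: HepG2 liver cells carrying the AhR DRE luciferase reporter; series mostly up to about 70 µM; nearly all actives have a fitted effect of over 45% in size.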 An outline of the steps:
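HepG2-AhR-luc (HG2L7.5c1) cells, 4000/well, were preincubated 5 h at 37C, exposed to compound in qHTS format for 24 hr at 37C, then given CellTiter-Fluor for 30 min; viability was read as fluorescence in the reporter wells.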

The target in assay [14] is Peroxisome proliferator-activated receptor gamma (Homo sapiens) (UniProt P37231). Description: qHTS assay to identify small molecule agonists of the peroxisome proliferator-activated receptor gamma (PPARg) signaling pathway (AID 743094; active = well fitted activation curve with a large enough effect in the signal ratio in the repeat runs, not every such curve was filed as active; the % refers to the signal ratio). An outline of the steps:
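Quantitative HTS agonist mode: stable HEK293H line with UAS-beta-lactamase reporter under PPARg control, 17 h compound exposure at 37C, fluorescence after 1 h FRET substrate loading at room temperature.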

The target is the same in assay [15]. Briefly: qHTS assay to identify small molecule antagonists of the peroxisome proliferator-activated receptor gamma (PPARg) signaling pathway (AID 743191; calls by dose curve; note: series mostly up to about 63 µM; nearly all actives have a fitted effect of over 30% in size). In short, it runs like this:
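GeneBLAzer PPARg UAS-bla HEK293H cells carrying a UAS-driven beta-lactamase reporter were plated at 3000 cells/well, preincubated 5 h at 37C, then given compound for 17 h at 37C; LiveBLAzer B/G FRET substrate was read after 1 h at room temperature.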

A short description of assay [16]: qHTS assay to identify small molecule antagonists of the peroxisome proliferator-activated receptor gamma (PPARg) signaling pathway - cell viability counter screen (AID 743194). Note: nearly all actives have a fitted effect of over 55% in size. An outline of the steps:
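PPARg-UAS-bla HEK293H cells were plated, rested 5 h at 37 C, then treated with compounds plus rosiglitazone (50 nM final) for 17 h at 37 C; viability was then read by CellTiter-Glo luminescence after 30 min at room temperature.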

A short description of assay [17]: qHTS assay for small molecule agonists of the antioxidant response element (ARE) signaling pathway (AID 743202; active = well fitted activation curve with a large enough effect in the signal ratio in the repeat runs, not every such curve was filed as active; the % refers to the signal ratio). An outline of the steps: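 Compounds delivered in DMSO to ARE-bla HepG2 cells (2,000 cells/well, pre-incubated 5 h) and left 16 h at 37 C. LiveBLAzer B/G FRET substrate then added for 2 h at RT before fluorescence reading.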
Assay [18] can be described thus: qHTS assay for small molecule agonists of the antioxidant response element (ARE) signaling pathway - cell viability counter screen (AID 743203; calls by dose curve; note: nearly all actives have a fitted effect of over 55% in size). In short, it runs like this: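 Seeded at 2,000 cells/well, ARE-bla HepG2 cells were incubated 5 hrs before compound addition. After 16 hrs of treatment at 37C with 5% CO2, CellTiter-Glo reagent was added and luminescence read 30 min later.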

Assay [19] in a line: qHTS assay for small molecule activators of the heat shock response signaling pathway - cell viability counter screen (AID 743209). Note: nearly all actives have a fitted effect of over 50% in size. In short, it runs like this: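 First, HSE-bla HeLa cells were seeded at 1500 cells/well and kept overnight at 37 C. Next, compounds were pinned in and incubated 5 h. After the FRET substrate step, CellTiter-Glo was added and luminescence read 30 min later.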

A short description of assay [20]: qHTS assay for small molecule activators of the heat shock response signaling pathway (AID 743210; active = well fitted activation curve with a large enough effect in the signal ratio in the repeat runs, with a control signal flat, not every such curve was filed as active; the % refers to the signal ratio;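 note: HeLa cells with beta-lactamase reporter driven by heat shock elements; series mostly up to about 63 µM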). An outline of the steps:
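Reporter gene assay: HeLa cells stably bearing an HSE-bla construct, compound treatment 5 h at 37 C, LiveBLAzer substrate 2.5 h at RT, fluorescence intensity.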

Sequence of Estrogen receptor (Homo sapiens) (P03372 whole entry, looked up): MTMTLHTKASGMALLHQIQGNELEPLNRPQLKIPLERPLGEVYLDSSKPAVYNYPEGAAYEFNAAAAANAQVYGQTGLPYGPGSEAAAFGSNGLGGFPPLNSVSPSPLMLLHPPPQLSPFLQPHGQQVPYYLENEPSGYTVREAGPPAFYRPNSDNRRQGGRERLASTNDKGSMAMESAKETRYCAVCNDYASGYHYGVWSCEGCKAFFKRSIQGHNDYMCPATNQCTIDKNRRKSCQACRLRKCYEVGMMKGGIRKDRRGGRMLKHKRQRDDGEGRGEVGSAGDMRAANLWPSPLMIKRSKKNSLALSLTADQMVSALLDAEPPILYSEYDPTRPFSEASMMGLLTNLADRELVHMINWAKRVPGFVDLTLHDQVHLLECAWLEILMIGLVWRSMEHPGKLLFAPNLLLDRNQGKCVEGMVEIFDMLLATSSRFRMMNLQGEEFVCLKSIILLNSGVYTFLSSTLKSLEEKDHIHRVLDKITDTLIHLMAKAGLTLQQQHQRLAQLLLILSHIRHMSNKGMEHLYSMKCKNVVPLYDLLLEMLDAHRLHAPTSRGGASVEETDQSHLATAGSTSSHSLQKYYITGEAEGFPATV
Sequence of Aryl hydrocarbon receptor (Homo sapiens) (P35869 whole entry, looked up): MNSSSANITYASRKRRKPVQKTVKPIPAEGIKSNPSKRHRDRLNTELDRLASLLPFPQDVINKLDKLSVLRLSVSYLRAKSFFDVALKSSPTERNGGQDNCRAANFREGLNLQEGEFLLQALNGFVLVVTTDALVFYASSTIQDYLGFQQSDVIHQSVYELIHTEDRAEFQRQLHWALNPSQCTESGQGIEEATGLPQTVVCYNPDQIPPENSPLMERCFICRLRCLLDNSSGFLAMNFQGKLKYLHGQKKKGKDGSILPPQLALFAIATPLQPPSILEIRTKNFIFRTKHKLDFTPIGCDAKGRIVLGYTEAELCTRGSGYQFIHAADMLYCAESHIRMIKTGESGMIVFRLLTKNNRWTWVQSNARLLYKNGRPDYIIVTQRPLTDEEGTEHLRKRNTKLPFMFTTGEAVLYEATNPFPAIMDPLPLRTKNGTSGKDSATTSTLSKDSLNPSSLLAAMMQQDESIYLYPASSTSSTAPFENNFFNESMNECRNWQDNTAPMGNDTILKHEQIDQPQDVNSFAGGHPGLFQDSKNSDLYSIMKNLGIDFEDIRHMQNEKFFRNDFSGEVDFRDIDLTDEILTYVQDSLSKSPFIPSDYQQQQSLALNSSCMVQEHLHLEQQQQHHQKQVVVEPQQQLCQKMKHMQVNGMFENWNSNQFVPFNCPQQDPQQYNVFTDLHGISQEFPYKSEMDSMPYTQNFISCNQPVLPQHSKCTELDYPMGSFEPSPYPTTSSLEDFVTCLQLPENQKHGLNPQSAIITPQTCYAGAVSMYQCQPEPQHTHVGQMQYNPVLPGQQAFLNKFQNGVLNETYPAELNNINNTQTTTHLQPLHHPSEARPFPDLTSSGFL
Sequence of Peroxisome proliferator-activated receptor gamma (Homo sapiens) (P37231 whole entry, looked up): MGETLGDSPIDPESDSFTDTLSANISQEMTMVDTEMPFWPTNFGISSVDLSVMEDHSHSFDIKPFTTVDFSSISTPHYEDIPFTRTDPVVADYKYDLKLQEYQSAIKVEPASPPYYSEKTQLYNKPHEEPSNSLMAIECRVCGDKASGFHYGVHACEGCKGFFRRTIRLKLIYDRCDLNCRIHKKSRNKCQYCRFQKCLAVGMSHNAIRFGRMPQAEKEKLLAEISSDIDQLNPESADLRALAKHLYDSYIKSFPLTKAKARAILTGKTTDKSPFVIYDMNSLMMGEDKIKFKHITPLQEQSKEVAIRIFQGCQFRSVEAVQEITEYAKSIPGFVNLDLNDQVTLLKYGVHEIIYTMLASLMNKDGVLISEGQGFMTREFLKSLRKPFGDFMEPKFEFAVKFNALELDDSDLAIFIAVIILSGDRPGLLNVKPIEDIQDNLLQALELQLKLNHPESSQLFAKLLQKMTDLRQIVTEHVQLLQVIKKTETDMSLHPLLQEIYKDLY
Sequence of Aromatase (Homo sapiens) (P11511 whole entry, looked up): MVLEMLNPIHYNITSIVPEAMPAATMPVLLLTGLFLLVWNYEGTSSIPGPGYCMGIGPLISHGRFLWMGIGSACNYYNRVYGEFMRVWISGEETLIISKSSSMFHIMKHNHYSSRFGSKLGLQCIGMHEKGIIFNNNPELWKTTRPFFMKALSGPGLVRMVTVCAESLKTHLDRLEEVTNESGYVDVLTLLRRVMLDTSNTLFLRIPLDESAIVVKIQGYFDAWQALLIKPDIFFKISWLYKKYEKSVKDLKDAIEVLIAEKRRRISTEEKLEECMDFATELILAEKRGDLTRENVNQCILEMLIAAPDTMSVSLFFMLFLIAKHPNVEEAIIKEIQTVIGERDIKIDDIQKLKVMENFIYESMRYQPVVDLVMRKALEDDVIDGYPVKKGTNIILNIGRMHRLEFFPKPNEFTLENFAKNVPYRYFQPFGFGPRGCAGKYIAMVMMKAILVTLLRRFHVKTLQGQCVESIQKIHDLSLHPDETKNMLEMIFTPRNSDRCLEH

Turning to `CCCCCCCCCC(C)=O`, the Potency entry in [1], in assay [2], in [7], in [8], in [10] and in assay [11] was “inactive” throughout. Moreover, the Potency entry in assay [12], in assay [13], in assay [15] and in assay [17] was “inactive” in each case. Also, the result in assay [3], in assay [4], in assay [5], in assay [6], in assay [9] and in [14] was inactive. Further, the call in assay [16], in assay [18], in assay [19] and in [20] was inactive.

With `Cc1cccc(C)c1NC(=O)c1ccccc1C(=O)O`, the Potency entry in assay [1], in [2], in assay [8], in assay [10], in assay [11] and in [12] was “inactive” each time. Also, the Potency entry in assay [13], in assay [15] and in assay [17] was “inactive” each time. For the same compound, the call in [3], in [4], in assay [5], in assay [6], in assay [9] and in [14] was inactive. In addition, the call in assay [16], in assay [18] and in assay [19] was inactive.

In the case of `COc1ccc2c(c1)C(=O)N(CCc1ccc(S(=O)(=O)NC(=O)NC3CCCCC3)cc1)C(=O)C2(C)C`, the Potency entry in [1], in [2], in assay [7], in assay [8], in [10] and in assay [11] was “inactive” throughout. Besides, the Potency entry in assay [12] and in assay [13] was “inactive” throughout. Besides, the outcome in assay [3], in assay [4], in assay [5], in assay [6], in assay [14] and in assay [16] was inactive. Besides, in assay [19], the result was inactive.

As for `CCCCCCCCC(=O)Cl`, the Potency result in assay [1], in assay [2], in assay [7], in assay [8], in assay [10] and in [11] was “inactive” throughout. The Potency result in assay [12] is “inactive”. Further, the result in [3], in [4], in assay [5], in assay [6], in [9] and in assay [14] was inactive. The compound was called inactive in assay [16], in assay [19] and in assay [20].

As for `CCOC(=O)/C=C/c1ccccc1`, the Potency result in [1], in [2], in assay [7], in [8], in assay [10] and in assay [11] was “inactive” in each case. The Potency result in [12], in [13] and in assay [15] was “inactive” throughout. In addition, the compound was called inactive in assay [3], in [4], in assay [6], in [9], in [14] and in [16]. For the same compound, the compound was classed as inactive in assay [18] and in assay [19].

Turning to `CCOC(=O)[C@H](CCc1ccccc1)N[C@@H](C)C(=O)N1C(=O)N(C)C[C@H]1C(=O)O`, the Potency entry in assay [1], in [2], in assay [7], in assay [8], in assay [10] and in assay [11] was “inactive” throughout. For the same compound, the Potency result in assay [12], in [13], in assay [15] and in [17] was “inactive” in each case. In addition, the call in assay [3], in [4], in assay [5], in [6], in [14] and in assay [16] was inactive. In addition, the result in assay [20] was inactive.

Consider `O=C1O[C@@H]2[C@@H](O)[C@H](O)O[C@@H]2[C@H]1O`, for which the Potency entry in assay [1], in assay [2], in [7], in assay [8], in assay [10] and in assay [11] was “inactive” each time. Moreover, the Potency entry in [12], in [15] and in assay [17] was “inactive” in each case. In addition, the outcome in assay [3], in assay [4], in assay [5], in assay [6], in assay [9] and in assay [14] was inactive. Besides, the result in [16], in [18], in assay [19] and in assay [20] was inactive.

With `CC(=O)NCc1c(I)c(NC(C)=O)c(I)c(C(=O)O)c1I`, the Potency entry in assay [1], in assay [2], in [8], in assay [10], in assay [11] and in [12] was “inactive” each time. In addition, in assay [17], the Potency entry is “inactive”. For the same compound, the compound was classed as inactive in [3], in assay [4], in [5], in [6], in assay [9] and in assay [14]. Moreover, the call in [18] and in assay [19] was inactive. Moreover, in [7], the Potency was 13.3 µM (active).
